Reference: PubChem BioAssay AID1159580 (chemical genetic matrix, 2015)
Several values for one entry are separate records, joined by “and”; a condition that tells them apart may be missing. Identical values can stand only once. Screen size: about 5,500 compounds; about 2,000 (36%) were called active. Not shown: some 18% with an inconclusive outcome. No stated cut-off is given here; in the data, active means normalized growth mostly below about 0.91 (no sharp cut-off); inconclusive means no clear call, values can overlap the other calls; inactive means mostly above about 0.92. The list shows a part of the results.

Experiment: chemical genetic growth profiling, strain panel (AID 1159580);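 further: tested at 20 µM; growth read once vehicle control cultures reached saturation at 30 °C; 1 = growth at the plate median or of vehicle wells; lower values mean less growth of the strain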
Details: growth OD

Measured: normalized growth

CCn1cc(C(=O)O)c(=O)c2cc3c(cc21)OCO3
inactive: S. cerevisiae deletion strains, locus YJR066W, strain TOR1, active compounds read low 0.991 | S. cerevisiae deletion strains, locus YJR075W, strain HOC1, active compounds read low 1.02 and 0.993 | S. cerevisiae deletion strains, locus YKL009W, strain mrt4, active compounds read low 1.01 | S. cerevisiae deletion strains, locus YKL068W, active compounds read low 0.996 | S. cerevisiae deletion strains, locus YKL085W, strain MDH1 (second series), active compounds read low 0.996 | S. cerevisiae deletion strains, locus YKL085W, strain MDH1, active compounds read low 0.996 | S. cerevisiae deletion strains, locus YKL160W, strain elf1, active compounds read low 0.961 | S. cerevisiae deletion strains, locus YKL190W, strain CNB1, active compounds read low 1.01 | S. cerevisiae deletion strains, locus YKR001C, strain vps1, active compounds read low 1.01 | S. cerevisiae deletion strains, locus YKR026C, strain gcn3, active compounds read low 0.987 | S. cerevisiae deletion strains, locus YKR091W, strain srl3, active compounds read low 0.982 | S. cerevisiae deletion strains, locus YLL001W, strain dnm1, active compounds read low 0.96 | S. cerevisiae deletion strains, locus YLL026W, active compounds read low 0.988 | S. cerevisiae deletion strains, locus YLL041C, strain sdh2, active compounds read low 0.98 | S. cerevisiae deletion strains, locus YLR027C, strain aat2, active compounds read low 0.986 | S. cerevisiae deletion strains, locus YLR039C, strain RIC1, active compounds read low 1.03 | S. cerevisiae deletion strains, locus YLR058C, strain SHM2, active compounds read low 1.01 | S. cerevisiae deletion strains, locus YLR102C, strain apc9, active compounds read low 0.994 | S. cerevisiae deletion strains, locus YLR113W, strain HOG1, active compounds read low 1.07 | S. cerevisiae deletion strains, locus YLR221C, strain rsa3, active compounds read low 0.96 | S. cerevisiae deletion strains, locus YLR258W, strain gsy2, active compounds read low 0.983 | S. cerevisiae deletion strains, locus YLR262C, strain YPT6 (second series), active compounds read low 0.909 | S. cerevisiae deletion strains, locus YLR262C, strain YPT6, active compounds read low 1.04 | S. cerevisiae deletion strains, locus YLR268W, strain sec22, active compounds read low 1 | S. cerevisiae deletion strains, locus YLR320W, strain mms22, active compounds read low 0.956 | S. cerevisiae deletion strains, locus YLR330W, strain CHS5, active compounds read low 1.01 | S. cerevisiae deletion strains, locus YLR342W, strain FKS1 (second series), active compounds read low 0.996 | S. cerevisiae deletion strains, locus YLR342W, strain FKS1, active compounds read low 0.977 | S. cerevisiae deletion strains, locus YLR357W, strain rsc2, active compounds read low 0.944 | S. cerevisiae deletion strains, locus YLR370C, strain arc18, active compounds read low 0.964 | S. cerevisiae deletion strains, locus YLR371W, strain rom2, active compounds read low 0.993 | S. cerevisiae deletion strains, locus YLR384C, strain iki3, active compounds read low 0.959 | S. cerevisiae deletion strains, locus YLR418C, strain cdc73, active compounds read low 1.01 | S. cerevisiae deletion strains, locus YML016C, strain PPZ1, active compounds read low 1.01 | S. cerevisiae deletion strains, locus YML032C, strain rad52, active compounds read low 1 | S. cerevisiae deletion strains, locus YML120C, strain ndi1, active compounds read low 0.97 | S. cerevisiae deletion strains, locus YML124C, strain tub3, active compounds read low 0.997 | S. cerevisiae deletion strains, locus YMR058W, strain fet3, active compounds read low 0.982 | S. cerevisiae deletion strains, locus YMR078C, strain ctf18, active compounds read low 1 | S. cerevisiae deletion strains, locus YMR125W, strain sto1, active compounds read low 0.962 | S. cerevisiae deletion strains, locus YMR129W, active compounds read low 0.989 | S. cerevisiae deletion strains, locus YMR205C, strain PFK2, active compounds read low 0.946 | S. cerevisiae deletion strains, locus YMR223W, strain ubp8, active compounds read low 1 | S. cerevisiae deletion strains, locus YMR231W, strain pep5, active compounds read low 0.978 | S. cerevisiae deletion strains, locus YMR263W, strain SAP30, active compounds read low 0.994 | S. cerevisiae deletion strains, locus YMR307W, strain GAS1, active compounds read low 1.04 | S. cerevisiae deletion strains, locus YNL067W, strain RPL9B, active compounds read low 1.02 | S. cerevisiae deletion strains, locus YNL071W, strain lat1, active compounds read low 0.984 | S. cerevisiae deletion strains, locus YNL128W, strain TEP1, active compounds read low 0.983 | S. cerevisiae deletion strains, locus YNL153C, strain GIM3, active compounds read low 0.997 | S. cerevisiae deletion strains, locus YNL175C, strain NOP13, active compounds read low 0.988 | S. cerevisiae deletion strains, locus YNL183C, strain NPR1, active compounds read low 0.973 | S. cerevisiae deletion strains, locus YNL197C, strain WHI3, active compounds read low 0.984 | S. cerevisiae deletion strains, locus YNL209W, strain ssb2, active compounds read low 0.986 | S. cerevisiae deletion strains, locus YNL224C, strain SQS1, active compounds read low 0.972 | S. cerevisiae deletion strains, locus YNL233W, strain BNI4, active compounds read low 1.02 | S. cerevisiae deletion strains, locus YNL248C, strain rpa49, active compounds read low 0.964 | S. cerevisiae deletion strains, locus YNL250W, strain rad50, active compounds read low 1.01 | S. cerevisiae deletion strains, locus YNL271C, strain bni1, active compounds read low 0.993 | S. cerevisiae deletion strains, locus YNL298W, strain CLA4, active compounds read low 0.997 | S. cerevisiae deletion strains, locus YNL307C, strain MCK1, active compounds read low 0.997 | S. cerevisiae deletion strains, locus YNL322C, strain KRE1 (second series), active compounds read low 0.959 | S. cerevisiae deletion strains, locus YNR049C, strain mso1, active compounds read low 0.974 | S. cerevisiae deletion strains, locus YNR052C, strain pop2, active compounds read low 1 | S. cerevisiae deletion strains, locus YOL006C, strain TOP1, active compounds read low 1.04 | S. cerevisiae deletion strains, locus YOL012C, strain htz1 1.19 | S. cerevisiae deletion strains, locus YOL147C, strain pex11, active compounds read low 0.991 | S. cerevisiae deletion strains, locus YOR001W, strain rrp6, active compounds read low 1.01 | S. cerevisiae deletion strains, locus YOR061W, strain CKA2, active compounds read low 1.02 | S. cerevisiae deletion strains, locus YOR069W, strain VPS5, active compounds read low 1.01 | S. cerevisiae deletion strains, locus YOR070C, strain gyp1, active compounds read low 0.975 | S. cerevisiae deletion strains, locus YOR080W, strain dia2, active compounds read low 0.972 | S. cerevisiae deletion strains, locus YOR083W, strain WHI5 (second series), active compounds read low 0.981 | S. cerevisiae deletion strains, locus YOR083W, strain WHI5, active compounds read low 0.969 | S. cerevisiae deletion strains, locus YOR106W, strain vam3, active compounds read low 0.935 | S. cerevisiae deletion strains, locus YOR136W, strain idh2, active compounds read low 0.997 | S. cerevisiae deletion strains, locus YOR144C, strain elg1, active compounds read low 0.991 | S. cerevisiae deletion strains, locus YOR184W, strain ser1, active compounds read low 0.998 | S. cerevisiae deletion strains, locus YOR231W, strain MKK1, active compounds read low 1.1 | S. cerevisiae deletion strains, locus YOR265W, strain rbl2, active compounds read low 0.973 | S. cerevisiae deletion strains, locus YOR270C, strain vph1, active compounds read low 0.957 | S. cerevisiae deletion strains, locus YOR290C, strain snf2, active compounds read low 0.976 | S. cerevisiae deletion strains, locus YOR316C, strain cot1, active compounds read low 0.997 | S. cerevisiae deletion strains, locus YPL051W, strain arl3, active compounds read low 0.995 | S. cerevisiae deletion strains, locus YPL055C, strain LGE1, active compounds read low 0.985 | S. cerevisiae deletion strains, locus YPL078C, strain atp4, active compounds read low 0.971 | S. cerevisiae deletion strains, locus YPL106C, strain sse1, active compounds read low 0.936 | S. cerevisiae deletion strains, locus YPL240C, strain hsp82, active compounds read low 0.992 | S. cerevisiae deletion strains, locus YPL256C, strain CLN2, active compounds read low 1.09 | S. cerevisiae deletion strains, locus YPR119W, strain clb2, active compounds read low 0.988 | S. cerevisiae deletion strains, locus YPR141C, strain kar3, active compounds read low 0.988 | S. cerevisiae deletion strains, locus YPR163C, strain tif3, active compounds read low 0.987 | S. cerevisiae deletion strains, locus YPR167C, strain met16, active compounds read low 0.985 | S. cerevisiae deletion strains, strain wtn01, active compounds read low 1 | S. cerevisiae strains, strain wild type, active compounds read low 1.02
